{"source": "PubChem BioAssay (NCI)", "note": "About 83,000 compounds went through this panel and 20% of them were active in at least one assay; those are over-represented in the sample as a whole.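 Cell lines were cultured in 96-well plates, exposed to a single compound concentration, and assessed for percent growth 48 hours later.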 Calls of active or inactive are those of the source. How the source made its calls: active means growth percent below 10; inactive means the rest.", "data": [{"test_system": "MDA-MB-468 breast", "assay": "NCI-60 one-dose screen, 48 h (100 = growth as untreated, 0 = no growth, -100 = all killed)", "conditions": "10 µM unless noted", "values": [{"smiles": "CC(=O)Nc1ccc(-n2cnc3cc(-c4ccc(OCCN5CCCCC5)cc4)ccc32)cc1", "growth": "115% (inactive)"}, {"smiles": "COc1ccc(/C=C2\\COc3ccc(O)cc3C2=O)c(OC)c1", "growth": "-1.02% (active)"}, {"smiles": "COc1ccc(S(=O)(=O)NCCCNc2nccc(-c3c(-c4cccc(N)c4)nc4sccn34)n2)cc1", "growth": "78.7% (inactive)"}, {"smiles": "CCN1C(=O)N(c2ccccc2)C2NC(=S)N(/N=C/C=C/c3ccccc3)C21", "note": "(stereo not given)", "growth": "5.41% (active)"}, {"smiles": "CN1C(=O)C2(NN=C(c3cccc4ccccc34)S2)c2ccccc21", "note": "(stereo not given)", "growth": "32.4% (inactive)"}, {"smiles": "O=C(Nc1cccc(C(F)(F)F)c1)Oc1ccc(Cl)c2cccnc12", "growth": "-27.2% (active)"}, {"smiles": "Cc1cc(C(=O)O)c(N)c(C)n1", "growth": "120% (inactive)"}, {"smiles": "C1CCC([PH+](C2CCCCC2)C2CCCCC2[PH+](C2CCCCC2)C2CCCCC2)CC1.[Au].[CH-]1CCCCC1C1CCCC[N-]1", "note": "(stereo not given)", "growth": "-33.9% (active)"}, {"smiles": "COc1ccc(-c2ccccc2)cc1-c1c(Nc2cc(Cl)cc(Cl)c2O)c(=O)c1=O", "growth": "-3.49% (active)"}, {"smiles": "O=C1NC(=O)C(c2ccccc2)(c2ccccc2)N1Cc1cn(-c2c3ccccc3nc3ccccc23)nn1", "growth": "38.2% (inactive)"}, {"smiles": "COc1cccc(NC(=O)c2cccc(C3CCc4c(cc(OC)c(OC)c4OC)O3)c2)c1", "note": "(stereo not given)", "growth": "71.5% (inactive)"}, {"smiles": "O=C(/C(=C/c1ccc([N+](=O)[O-])cc1)SCc1ccc(F)cc1)c1ccc(F)cc1", "growth": "83.7% (inactive)"}, {"smiles": "COc1cccc(/C=C2\\COc3ccc(O)cc3C2=O)c1", "growth": "66.2% (inactive)"}, {"smiles": "COC(=O)c1nc(=S)[nH]c(C(=O)OC)c1C(=O)c1ccc(Cl)c(Cl)c1", "growth": "105% (inactive)"}, {"smiles": "CC/C=C\\C[C@H](O)C/C=C1/C(=O)C=C[C@@H]1C/C=C\\CCCC(N)=O", "growth": "-33.1% (active)"}, {"smiles": "CCOc1cccc(/C=N\\Nc2nc(=O)cc(C(=O)OC)s2)c1O", "growth": "49.9% (inactive)"}, {"smiles": "FC(F)(F)c1ccc(-c2cnc(Br)nc2NC2CCCCCC2)cc1", "growth": "12.6% (inactive)"}, {"smiles": "C=C(C(N)=O)C(N)C(=O)O", "note": "(stereo not given)", "growth": "121% (inactive)"}, {"smiles": "Cc1ccc(C)c2c1sc1nc3n[nH]c(N)c3c(=N)n12", "growth": "97.1% (inactive)"}, {"smiles": "C#CCNC1CCC(c2csc(C#C)n2)=C1C", "note": "(stereo not given)", "growth": "58.9% (inactive)"}, {"smiles": "O=C1NC(=O)c2ncccc21", "growth": "93.8% (inactive)"}, {"smiles": "COc1cc(F)c(/C=C/c2cc(/C=C/c3cc(OC)c(OC)cc3F)on2)cc1OC", "growth": "77.6% (inactive)"}, {"smiles": "COc1c(O)c2c3c(c1OC)-c1ccccc1CC3N(S(=O)(=O)c1ccc(C)cc1)CC2", "note": "(stereo not given)", "growth": "37.1% (inactive)"}, {"smiles": "C=C1c2c(C)nn(-c3ccc(NC(C)=O)cc3)c2N(C)C23CC1C1(C)c4c(C)nn(-c5ccc(NC(C)=O)cc5)c4N(C)C(C)(CC12)C3", "note": "(stereo not given)", "growth": "14.5% (inactive)"}, {"smiles": "N#CC(C#N)=NO", "growth": "93.2% (inactive)"}, {"smiles": "O=S(=O)(NCCCNc1nccc(-n2cnc3ccccc32)n1)c1ccc(C(F)(F)F)cc1", "growth": "76.2% (inactive)"}, {"smiles": "COc1ccc(Cl)c([N+](=O)[O-])c1", "growth": "99.9% (inactive)"}, {"smiles": "O=c1c2cc(F)ccc2sc2c(N3CCNCC3)nc3ccccc3c12", "growth": "-41.2% (active)"}, {"smiles": "COc1cc(NCCN(CC(C)C)C2CCCC2)c2ncccc2c1", "growth": "-13.9% (active)"}, {"smiles": "CC[C@H](CO)Nc1ccc2ncc(C#Cc3cncc(C(=O)Nc4ccc(CN5CCN(C)CC5)c(C(F)(F)F)c4)c3)n2n1", "growth": "-67.8% (active)"}, {"smiles": "O=C1c2ccc3c4c(ccc(c24)C(=O)N1CCCCO)C(=O)N(CCCCO)C3=O", "growth": "-29.2% (active)"}, {"smiles": "C=CC(=O)Nc1cc2c(Nc3ccc(F)c(Cl)c3)ncnc2cc1C#CC(C)(C)N1CCN(C)CC1", "growth": "-61.1% (active)"}, {"smiles": "CC(CCC(=O)O)[C@H]1CCC2C3C(=O)C[C@@H]4CC(=O)CC[C@]4(C)C3CC(=O)[C@@]21C", "note": "(stereo not given in full)", "growth": "112% (inactive)"}, {"smiles": "CN1CCN(Cc2ccc(NC(=O)c3cnc(F)c(C#Cc4cnc(N)c5ncccc45)c3)cc2C(F)(F)F)CC1", "growth": "-5.56% (active)"}, {"smiles": "N#Cc1ccc(OC(=O)Nc2cc(Cl)cc(Cl)c2)cc1", "growth": "-16.4% [100 µM] (active)"}, {"smiles": "CCCCCCCCC(=O)OCCCC(CCC(CCC1CCCO1)OC(=O)CCCCCCCC)OC(=O)CCCCCCCC", "note": "(stereo not given)", "growth": "111% (inactive)"}, {"smiles": "C=CCOC(=O)C1=C(C)NC(=O)NC1c1c(Cl)n(C)c2ccccc12", "note": "(stereo not given)", "growth": "106% (inactive)"}, {"smiles": "CCCCCCCCCCCCCC1=NC(C)(C)CN1C(C)C", "growth": "-61.4% (active)"}, {"smiles": "CCOC(=O)/C=C/c1ccc(C(=O)OCC)[nH]1", "growth": "53.5% (inactive)"}, {"smiles": "Cc1ccc(NC(=O)CN2CCOCC2)cc1Cl", "growth": "99.1% (inactive)"}]}]}
